Screening data deposited in PubChem BioAssay by National Center for Advancing Translational Sciences (NCATS).
An excerpt weighted towards active compounds, which were near 13% of everything screened.
MARV entry inh: qHTS for inhibitors of binding or entry into cells for Marburg Virus; Marburg virus pseudotyped entry inhibition, cell reporter; Potency, µM (highest dose often 37.8 µM), actives largely listed as inhibitors; hit rate 1.8% among 300,000; calls by dose curve; tested in HEK293 cells
CHX counter: Cycloheximide Counterscreen for Small Molecule Inhibitors of Shiga Toxin; cell reporter, cycloheximide protein synthesis inhibition counterscreen; max response, %; hit rate 12% among 300,000; in the data active means max response mostly above about 13%, no sharp cut-off; inactive means mostly below about 14%; further: read at 38.3 µM for the half of the compounds with a filed dose
HCV inhibitor: qHTS Assay for Inhibitors of Hepatitis C Virus (HCV). Huh7.5.1 HCVcc-Cre infection, luciferase reporter, 44 h. Potency, µM (titrated, usually from 41.8 µM), hits mostly inhibitors. hit rate 3.4% among 340,000; active means well fitted inhibition curve with a large enough effect; inconclusive means small, poorly fitted or top-dose-only effect, or another doubt; inactive means no such curve, though single readings can be large or run the other way
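Compounds are dispensed onto cells plated 4 h earlier at 1,000 per well, with HCVcc-Cre virus (about 0.5 moi) added next. Following 44 h of culture, luminescent signal is measured for 15 sec after 15 min with substrate at room temperature.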
LASV entry inh: qHTS for Inhibitors of binding or entry into cells for Lassa Virus; Lassa virus pseudotype entry inhibition, cell reporter; Potency, µM (doses to about 37.9 µM), actives largely listed as inhibitors; hit rate 1.2% among 300,000; AID 540256, 2011; calls by dose curve; tested in HEK293 cells; further: nearly all actives have a fitted effect of over 50% in size
FMDV antiviral: High Throughput Screening for Foot and Mouth Disease Virus Antivirals; hit rate 1.2% among 410,000; AID 1159524, 2015; Potency, µM (titrated, usually from 57.9 µM), usual class: inhibitors; FMDV antiviral cell-based qHTS; calls by dose curve; tested in HEK293T cells; further: read-out not given here; nearly all actives have a fitted effect of over 45% in size
Shiga toxin inh: A qHTS for Small Molecule Inhibitors of Shiga Toxin; Vero cells, Shiga toxin protein synthesis inhibition reporter; inhibition, % at 38.7 µM; hit rate 9.2% among 290,000; AID 2315, 2010; in the data active means inhibition mostly above about 28%, no sharp cut-off; inactive means mostly below about 43%
Of the large screens only hits and unclear results are named; the others gave an inactive call.

CCOC(=O)C1CCN(C(=O)c2cccc(S(=O)(=O)N3CCCc4ccccc43)c2)CC1	none (no result: CHX counter, Shiga toxin inh)
Cc1ccc(/C=C/c2nc3ccccc3[nH]2)cc1	LASV entry inh 2.2µM, FMDV antiviral 8.9µM (no result: MARV entry inh, CHX counter, HCV inhibitor, Shiga toxin inh)
CCc1ccc2c(c1)[C@H]1OCC[C@H]1[C@@H](c1cccs1)N2	MARV entry inh inconclusive, CHX counter 26.4, HCV inhibitor inconclusive, Shiga toxin inh 42.2
CN(CC(O)COc1ccc(OCC(O)CN(C)C2CCCCC2)cc1)C1CCCCC1 (stereo unspecified)	MARV entry inh 10µM, HCV inhibitor 15.8µM, LASV entry inh inconclusive
Cc1cn2c(=O)cc(COc3ccccc3NC(=O)c3ccco3)nc2s1	none (no result: CHX counter, HCV inhibitor, Shiga toxin inh)
CCOC(=O)c1cn2nc(N3CCCC3)ccc2n1	MARV entry inh 3.55µM, LASV entry inh 1.41µM
O=C(Nc1ccc(N2CCN(C(=O)c3cccs3)CC2)c(Cl)c1)c1ccco1	MARV entry inh inconclusive, HCV inhibitor inconclusive
Fc1cnc(N2CCOCC2)nc1N1CCc2ccccc21	MARV entry inh inconclusive, HCV inhibitor inconclusive, Shiga toxin inh active
COc1ccc(-c2cn3cc(C(F)(F)F)cc(Cl)c3n2)cc1	MARV entry inh inconclusive, CHX counter 56.0, HCV inhibitor inconclusive, LASV entry inh inconclusive, Shiga toxin inh 79.9
CCN(C(=O)COc1cc(=O)n(CC)c2ccccc12)c1cc(Cl)ccc1OC	HCV inhibitor inconclusive, FMDV antiviral inconclusive (no result: MARV entry inh, LASV entry inh)
COc1ccc(C(=O)Nc2nc3c(s2)Cc2cc(OC)ccc2-3)cc1	HCV inhibitor 13µM, FMDV antiviral 10µM
O=C(Nc1ccc(SC(F)F)cc1)C12CCC(CC1)C2	CHX counter 18.8, Shiga toxin inh 77.2
Cc1ccc([N+](=O)[O-])c(OCCN2C(=O)NC(C)(C)C2=O)c1	none
C=CC(=O)N1c2ccccc2Sc2ccc(NC(=O)OCC)cc21	MARV entry inh inconclusive, HCV inhibitor inconclusive, LASV entry inh inconclusive, FMDV antiviral 12.6µM (no result: CHX counter, Shiga toxin inh)
CCN(Cc1ccccc1)C(=O)Cn1c(=O)n(CCC(=O)N2CCCCC2)c(=O)c2sccc21	none
CC(=O)c1ccc(NC(=O)CSCCO)cc1	CHX counter 21, HCV inhibitor inconclusive, Shiga toxin inh 81
COc1ccc(OCC#CCN2CCCCCC2)cc1	CHX counter 11.7
O=C(NCc1cccnc1)c1ccc(Cn2cc(C(F)(F)F)ccc2=O)cc1	none
Cc1ccc(Cl)cc1NC(=O)CNC(=O)N1CC(=O)Nc2ccccc21	none (no result: MARV entry inh, LASV entry inh)
COc1ccc(C)cc1NC(=O)C(OC(=O)CNC(=O)c1cc(C)cc(C)c1)c1ccccc1 (stereo unspecified)	MARV entry inh inconclusive, HCV inhibitor inconclusive
C/C(NC(=O)c1cccs1)=C1\C(=O)C[C@@H]2[C@H]1C2(C)C	CHX counter 14.9
COc1ccc2cc(-c3nc4ccc(C(=O)O)cc4[nH]3)c(=O)oc2c1	LASV entry inh 10µM, FMDV antiviral 1µM (no result: MARV entry inh, CHX counter, HCV inhibitor, Shiga toxin inh)
O=C(NCCc1ccccc1)C1=CCN(S(=O)(=O)c2ccccc2)CC1	CHX counter 29.7 (no result: MARV entry inh, LASV entry inh)
c1cc2cc(-c3c(-c4ccc5c(c4)OCO5)noc3-c3ccsc3)ccc2[nH]1	CHX counter 39, HCV inhibitor inconclusive, Shiga toxin inh 50 (no result: MARV entry inh, LASV entry inh)
COc1cccc(NC(=O)NCCc2ccc(Cl)cc2)c1	CHX counter 24
OCc1ccc(-c2ccc3nccn3c2)cc1	none (no result: MARV entry inh, CHX counter, HCV inhibitor, LASV entry inh, Shiga toxin inh)
CC1CCN(C(=O)Cn2ncc3c4ccccc4n(C)c3c2=O)CC1	none
COc1cnc(-c2ccccn2)nc1Sc1ccc(Cl)cc1	MARV entry inh inconclusive, HCV inhibitor inconclusive, LASV entry inh inconclusive
C/C(=N\NC(=O)CSCc1ccccc1Cl)c1cc(O)ccc1O	CHX counter 23, HCV inhibitor inconclusive, Shiga toxin inh 40 (no result: MARV entry inh, LASV entry inh)
O=C(Nc1ccccc1)C1CCCCC1	none
Cn1cnc([N+](=O)[O-])c1S(=O)(=O)c1ccc(Cl)cc1	MARV entry inh inconclusive, HCV inhibitor inconclusive, LASV entry inh 20µM, FMDV antiviral 14µM
CCc1cnc2c(c1SCC(=O)Nc1ccc(C)cc1C)c(=O)n(C)c(=O)n2C	none (no result: MARV entry inh, CHX counter, HCV inhibitor, Shiga toxin inh)
CC(C)OCCCNC(=O)CCCC(=O)Nc1ccc(OCCc2ccccc2)cc1	none (no result: MARV entry inh, LASV entry inh)
COC(=O)c1cccc(NC(=O)c2cc3ccccc3o2)c1	CHX counter 29, Shiga toxin inh 35 (no result: MARV entry inh, LASV entry inh)
CCOC(=O)Cn1c(=O)oc2cc(S(=O)(=O)NCCc3ccc(OCC)c(OCC)c3)ccc21	MARV entry inh inconclusive
O=C(NCc1ccc(F)cc1)c1ccc2c(=O)n3c(nc2c1)CCCCC3	none (no result: MARV entry inh, LASV entry inh)
Cc1ccc(-c2[nH]ncc2C(=O)c2cccc(F)c2)c(O)c1	CHX counter 8.5, HCV inhibitor inconclusive
c1ccc(OCCOc2cccc3cccnc23)cc1	CHX counter 33.2, Shiga toxin inh 68.3
CC(C)c1ccccc1NC(=O)c1ccc2ncsc2c1	CHX counter 30.4, FMDV antiviral inconclusive, Shiga toxin inh 39.1 (no result: LASV entry inh)
CCc1ccc(CCC(=O)Nc2ccc(Br)cc2)o1	none (no result: MARV entry inh, LASV entry inh, Shiga toxin inh)
c1ccc2c(N3CCCCC3)nc(N3CCOCC3)nc2c1	MARV entry inh inconclusive, HCV inhibitor inconclusive
Cc1cc(C(=O)NNC(=S)Nc2ccccc2)nn1C	LASV entry inh inconclusive, Shiga toxin inh 61.2
CCCn1ncc(CN2CCC(C(=O)Nc3cccc(-c4cccc(F)c4)c3)CC2)c1C	MARV entry inh 2.51µM, HCV inhibitor inconclusive, LASV entry inh inconclusive
Cc1cc(C)nc(NC(=O)c2ccc(Br)s2)n1	none (no result: MARV entry inh, LASV entry inh, Shiga toxin inh)
CCN(Cc1ccccc1)C(=O)CCCOc1ccccc1	CHX counter 26, Shiga toxin inh 77
Cc1ccccc1C(=O)NCC(=O)NNC(=S)NC(=O)c1ccccc1C	MARV entry inh inconclusive
CCc1ccccc1NC(=O)c1c(NC(=O)c2ccccc2)sc2c1CCCC2	none (no result: MARV entry inh, CHX counter, HCV inhibitor, Shiga toxin inh)
O=C(NCCCN1CCCC1=O)c1ccc(Cl)c(S(=O)(=O)N2CCCCC2)c1	none (no result: MARV entry inh, CHX counter, LASV entry inh, Shiga toxin inh)
Cc1ccc(NC(=O)COc2ccc(/C=C3/SC(=Nc4ccccc4)N(Cc4cccnc4)C3=O)cc2)cc1	none
CCN(Cc1ccccc1)C(=O)CCc1nnc(CCCc2ccccc2)o1	MARV entry inh inconclusive, CHX counter 22, LASV entry inh inconclusive, Shiga toxin inh 57
CN1CCN(C(c2ccccc2)c2ccc(Cl)cc2)CC1 (stereo unspecified)	HCV inhibitor inconclusive (no result: MARV entry inh, CHX counter, LASV entry inh, Shiga toxin inh)
CC(=O)c1cccc(NC(=S)NCCc2ccc(F)cc2)c1	none
Cc1ccccc1-c1nc(CS(=O)(=O)CC(=O)NC2CCCC2)c(C)o1	HCV inhibitor inconclusive (no result: MARV entry inh, LASV entry inh)
